Reference: PubChem BioAssay (NCATS)
Several values for one entry are separate records, joined by “and”; a condition that tells them apart may be missing. Identical values can stand only once. Unmarked numbers belong to inactive results. Results filed as inconclusive are left out. Entries that show only a call come without a potency. Activity calls are given as the source filed them. Unless noted, the call rests on the fitted dose curve; in most records, active means well fitted curve in the direction sought with a large enough effect; inconclusive means small, poorly fitted or top-dose-only effect, or another doubt; inactive means no such curve, though single readings can be large; an effect the other way counts as inactive or inconclusive. Peptide text beside a SMILES is read from it.

Columns and labels:
[1] = target: Glucocorticoid receptor (Homo sapiens) (UniProt P04150); test: GR-EFC Redistribution (AID 451; calls by dose curve); details: CHO-K1 GR-EFC translocation, beta-gal luminescence, 2 h
Method in brief: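 CHO-K1 cells stably expressing nuclear-localized β-gal enzyme acceptor and GR fused C-terminally to the enzyme donor fragment; ligand-driven nuclear translocation restores β-gal by complementation. Compounds titrated up to 46 uM final, 2 h at 37 °C; luminescence read.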

[2] = target: Mitogen-activated protein kinase 10 (Mus musculus) (UniProt Q61831); test: JNK3 AlphaScreen Assay (AID 530; active means well fitted curve in either direction with a large enough effect, not every such curve was filed as active;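 further: kinase came from lysate of stimulated human HepG2 cells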); details: JNK3 lysate, c-Jun phosphorylation; series mostly up to 57.1 µM
Method in brief: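 Inhibitors reduce antibody binding to phosphorylated biotin-cJun, lowering AlphaScreen luminescence. Lysates from HepG2 cells pre-activated by IL-1beta plus TNF-alpha supplied JNK3; compounds were titrated.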

[3] = target: Glucocorticoid receptor (Homo sapiens) (UniProt P04150); test: GR-GFP Redistribution (AID 450;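 active means compounds whose dose series gives a full or clear partial fitted curve of increased nuclear translocation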); details: U2OS GR-GFP nuclear translocation, laser cytometry, 2 h
[4] = Cell Viability - HUV-EC-C (AID 542); details: HUV-EC-C endothelial cell viability, qHTS; series mostly up to 92.2 µM; further: nearly all actives have a fitted effect of over 35% in size
Method in brief: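 HUV-EC-C human vascular endothelial cells, 1000/well, exposed to compound for 40 hr at 37 °C in complete medium. Intracellular ATP was read by CellTiter-Glo luminescence. AC50 came from Hill-equation fits of concentration-response data.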

[5] = Cell Viability - H-4-II-E (AID 543); details: H-4-II-E rat hepatoma viability; series mostly up to 92.2 µM; further: nearly all actives have a fitted effect of over 35% in size
Method in brief: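 Rat hepatoma H-4-II-E cells, 1500 per well, treated 40 h at 37 °C in complete medium. Cellular ATP read by CellTiter-Glo luminescence; AC50 from Hill fits of concentration-response.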

[6] = Cell Viability - SH-SY5Y (AID 544); details: SH-SY5Y neuroblastoma cell viability; series mostly up to 92.2 µM; further: nearly all actives have a fitted effect of over 55% in size
Method in brief: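 SH-SY5Y human neuroblastoma cells (1500/well) incubated 5 h, then compound-treated 40 h at 37 °C in complete medium. Viability read as intracellular ATP by CellTiter-Glo luminescence after 20 min; AC50 from Hill-equation fits of qHTS concentration-response.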

[7] = Cell Viability - Renal Proximal Tubule (AID 545); details: renal proximal tubule cells viability, primary cells of rat origin; series mostly up to 91.7 µM; further: nearly all actives have a fitted effect of over 40% in size
Method in brief: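 Luminescent ATP signal (CellTiter-Glo) served as the viability read-out after 40 hr compound exposure of freshly isolated rat proximal tubule cells at 37 °C. Concentration-dependent ATP loss was fitted with the Hill equation to give AC50.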

[8] = Cell Viability - Mesenchymal (AID 546); details: mesenchymal cells viability, qHTS; series mostly up to 91.7 µM;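 further: cells exposed to compound for 40 hours before reading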
Method in brief: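 Normal human renal glomerulus-derived kidney mesenchymal cells, 1000 per well in complete medium, were treated with compounds for 40 hr at 37 °C. Viability was read as intracellular ATP by CellTiter-Glo luminescence; AC50 values came from Hill-equation fits of qHTS concentration-response data.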

[9] = Cell Viability - N2a (AID 540); details: N2a mouse neuroblastoma cell viability; activity change, negative = cytotoxicity: at 92.2 µM (top of the series); further: nearly all actives have a fitted effect of over 45% in size
Method in brief: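 Mouse neuroblastoma N2a cells, 1500/well, exposed to compounds 40 h at 37 °C in complete medium. Viability measured as cellular ATP by CellTiter-Glo luminescence; AC50 from Hill fits of concentration-response.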

[10] = Cell Viability - NIH 3T3 (AID 541); details: NIH 3T3 cell viability, qHTS; series mostly up to 92.2 µM; further: nearly all actives have a fitted effect of over 25% in size
Method in brief: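 Mouse NIH 3T3 fibroblasts, 1000 cells/well, rested 5 hr at 37 °C, then exposed to compound for 40 hr at 37 °C in complete medium. Viability read as intracellular ATP by CellTiter-Glo luminescence; AC50 from Hill-equation fits of concentration-response data.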
Potency means the concentration at half of the fitted maximal effect.

Sequence of Glucocorticoid receptor (Homo sapiens) (P04150 whole entry, looked up, the tested form may be a part): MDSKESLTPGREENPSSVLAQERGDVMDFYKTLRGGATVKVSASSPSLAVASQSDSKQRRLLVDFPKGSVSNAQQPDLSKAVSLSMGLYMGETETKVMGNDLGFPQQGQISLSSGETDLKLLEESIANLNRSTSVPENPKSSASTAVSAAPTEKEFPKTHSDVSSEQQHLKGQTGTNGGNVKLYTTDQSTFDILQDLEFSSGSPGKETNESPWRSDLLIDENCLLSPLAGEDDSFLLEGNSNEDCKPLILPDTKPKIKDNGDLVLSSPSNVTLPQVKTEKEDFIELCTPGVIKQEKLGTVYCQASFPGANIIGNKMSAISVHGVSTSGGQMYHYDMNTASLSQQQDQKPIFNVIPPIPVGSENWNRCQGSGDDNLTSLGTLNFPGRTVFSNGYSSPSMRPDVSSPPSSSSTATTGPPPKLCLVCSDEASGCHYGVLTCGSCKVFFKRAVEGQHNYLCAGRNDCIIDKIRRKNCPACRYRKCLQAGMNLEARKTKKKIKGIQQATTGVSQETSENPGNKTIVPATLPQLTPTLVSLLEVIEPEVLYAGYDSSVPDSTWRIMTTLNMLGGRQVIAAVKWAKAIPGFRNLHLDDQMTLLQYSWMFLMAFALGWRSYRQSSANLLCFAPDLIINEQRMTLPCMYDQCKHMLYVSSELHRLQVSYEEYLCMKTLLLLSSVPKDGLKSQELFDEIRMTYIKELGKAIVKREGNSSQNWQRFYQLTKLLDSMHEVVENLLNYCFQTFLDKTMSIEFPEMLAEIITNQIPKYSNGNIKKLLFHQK

NNc1nncc2ccccc12
Potency [1]: > 46 µM and > 20.6 µM | Potency [2]: inactive

C[C@H](Cc1ccc(O)c(O)c1)[C@@H](C)Cc1ccc(O)c(O)c1
Potency [1]: > 46 µM

Cc1c(OCC(F)(F)F)ccnc1CS(=O)c1nc2ccccc2[nH]1 (stereo not drawn)
Potency [1]: > 46 µM and > 20.6 µM | Potency [2]: inactive

N=C(N=C(N)N)N1CCOCC1
Potency [3]: > 20.6 µM and > 46 µM | Potency [1]: > 20.6 µM and > 46 µM | Potency [2]: inactive

COc1ccccc1N1CCN(CCN(C(=O)C2CCCCC2)c2ccccn2)CC1
Potency [3]: > 46 µM | Potency [1]: > 46 µM | Potency [2]: inactive

O=c1ccc2ccc(O)c(O)c2o1
Potency [1]: > 46 µM | Potency [2]: inactive

NC(=NCc1ccccc1)NC(=O)c1nc(Cl)c(N)nc1N
Potency [1]: > 46 µM and > 20.6 µM | Potency [2]: inactive

CCC1=C(C)CN(C(=O)NCCc2ccc(S(=O)(=O)NC(=O)NC3CCC(C)CC3)cc2)C1=O (stereo not drawn)
Potency [1]: > 20.6 µM | Potency [2]: inactive

Oc1ccc(-c2nc(-c3ccc(F)cc3)c(-c3ccncc3)[nH]2)cc1
Potency [1]: > 46 µM

O=C(O)c1cccnc1Nc1cccc(C(F)(F)F)c1
Potency [1]: > 46 µM and > 20.6 µM | Potency [2]: inactive

COC(=O)C1=C(C)NC(C)=C(C(=O)OC(C)C)C1c1cccc2nonc12 (stereo not drawn)
Potency [3]: > 46 µM | Potency [1]: > 46 µM | Potency [2]: inactive

Nc1cc(C(Cl)=C(Cl)Cl)c(S(N)(=O)=O)cc1S(N)(=O)=O
Potency [1]: > 20.6 µM | Potency [2]: inactive

COc1cc(OC)c(C(=O)CCCN2CCCC2)c(OC)c1
Potency [1]: > 20.6 µM | Potency [2]: inactive

Nc1nc(OCc2ccccc2)c2[nH]cnc2n1
Potency [3]: > 46 µM | Potency [1]: > 46 µM

O=C1NC(=O)C(c2ccccc2[N+](=O)[O-])=C1Nc1ccc(O)c(Cl)c1
Potency [1]: > 46 µM

CC(=O)N1CCN(c2ccc(OC[C@H]3CO[C@](Cn4ccnc4)(c4ccc(Cl)cc4Cl)O3)cc2)CC1
Potency [3]: > 46 µM | Potency [1]: > 46 µM

CC1(C)C(=O)N(CCN2CCC(C(=O)c3ccc(F)cc3)CC2)c2ccccc21
Potency [1]: > 46 µM

O=c1c(O)c(-c2cc(O)c(O)c(O)c2)oc2cc(O)cc(O)c12
Potency [1]: > 46 µM and > 20.6 µM | Potency [2]: 12.6 µM (active)

CCCCN(CCCC)CCC(O)c1cc2c(Cl)cc(Cl)cc2c2cc(C(F)(F)F)ccc12 (stereo not drawn)
Potency [1]: > 20.6 µM | Potency [2]: inactive

O=c1c(O)c(-c2ccc(O)cc2O)oc2cc(O)cc(O)c12
Potency [1]: > 46 µM | Potency [2]: inactive

Cc1cc(C2CCCCC2)n(O)c(=O)c1
Potency [1]: > 20.6 µM | Potency [2]: inactive

CC(C)c1ccc2c(c1)c(SC(C)(C)C)c(CC(C)(C)C(=O)O)n2Cc1ccc(Cl)cc1
Potency [1]: > 46 µM | Potency [2]: inactive

NCCCCNCCCN
Potency [1]: > 46 µM | Potency [2]: inactive

CCOC(=O)C1=C(O)C(=O)N(Cc2ccccc2)C1
Potency [1]: > 46 µM

CCN(CC)CCOc1ccc(Cc2ccccc2)cc1
Potency [1]: > 46 µM | Potency [2]: inactive

Oc1ccc(OCc2ccccc2)cc1
Potency [1]: > 20.6 µM | Potency [2]: inactive

O=C(NCCO[N+](=O)[O-])c1cccnc1
Potency [1]: > 46 µM | Potency [2]: inactive

O=C(CCc1ccc(O)cc1)c1c(O)cc(O)cc1O
Potency [1]: > 46 µM | Potency [2]: inactive

CCc1nc(N)nc(N)c1-c1ccc(Cl)cc1
Potency [1]: > 20.6 µM | Potency [2]: inactive | Potency [4]: inactive | Potency [5]: 0.158 µM (active) | Potency [6]: inactive | Potency [7]: inactive | Potency [8]: 2 µM (active)

Cc1nc2n(c(=O)c1CCN1CCC(c3noc4cc(F)ccc34)CC1)CCCC2
Potency [2]: inactive

Cc1cc(=O)oc2cc(O)ccc12
Potency [2]: inactive

CCCc1cc(=O)[nH]c(=S)[nH]1
Potency [2]: inactive | Potency [9]: inactive | Potency [10]: inactive | Potency [4]: inactive | Potency [5]: inactive | Potency [7]: inactive | Potency [8]: inactive

Cc1cccc(C#Cc2ccccc2)n1
Potency [1]: > 46 µM | Potency [2]: inactive

CCCCc1ccc2nc(NC(=O)OC)[nH]c2c1
Potency [2]: inactive

Nc1ccc(S(N)(=O)=O)cc1
Potency [1]: > 20.6 µM | Potency [2]: inactive | Potency [9]: inactive | Potency [10]: inactive | Potency [4]: inactive | Potency [5]: inactive | Potency [6]: inactive | Potency [7]: inactive | Potency [8]: inactive

COc1c2occc2cc2ccc(=O)oc12
Potency [1]: > 20.6 µM | Potency [2]: inactive | Potency [9]: inactive | Potency [10]: inactive | Potency [4]: inactive | Potency [5]: inactive | Potency [6]: inactive | Potency [7]: inactive | Potency [8]: inactive

CS(=O)(=O)OCCCCOS(C)(=O)=O
Potency [2]: inactive | Potency [9]: inactive | Potency [10]: inactive | Potency [4]: inactive | Potency [5]: inactive | Potency [6]: inactive | Potency [7]: inactive | Potency [8]: inactive

COC(=O)[C@H](Cc1ccccc1)NC(=O)[C@@H](N)CC(=O)O (H-Asp-Phe-OMe)
Potency [2]: inactive | Potency [9]: inactive | Potency [10]: inactive | Potency [4]: inactive | Potency [5]: inactive | Potency [6]: inactive | Potency [7]: inactive | Potency [8]: inactive

CCCCC(CC)COC(=O)C(C#N)=C(c1ccccc1)c1ccccc1 (stereo not drawn)
Potency [4]: inactive | Potency [6]: inactive | Potency [7]: inactive | Potency [8]: inactive

CN1CCC(=C2c3ccccc3CCc3sccc32)CC1
Potency [2]: inactive

CCN(CC)C(=S)SSC(=S)N(CC)CC
Potency [1]: > 46 µM and > 20.6 µM | Potency [2]: inactive

CN1C(C(=O)Nc2ccccn2)=C(O)c2sccc2S1(=O)=O
Potency [1]: > 20.6 µM | Potency [2]: inactive

CC1(C)NC(=O)N(c2ccc([N+](=O)[O-])c(C(F)(F)F)c2)C1=O
Potency [2]: inactive

CN(C)c1ccc2nc3ccc(=[N+](C)C)cc-3sc2c1
Potency [9]: 2.51 µM (active) | Potency [10]: 631 nM (active) | Potency [4]: 2.51 µM (active) | Potency [5]: 7.94 µM (active) | Potency [6]: 15.8 µM (active) | Potency [7]: 31.6 µM (active) | Potency [8]: 31.6 µM (active)

NS(=O)(=O)c1cc(C(=O)O)c(NCc2ccco2)cc1Cl
Potency [2]: inactive | Potency [9]: inactive | Potency [10]: inactive | Potency [4]: inactive | Potency [6]: inactive | Potency [7]: inactive | Potency [8]: inactive

O=C(O)c1cc(=O)c2c(OCC(O)COc3cccc4oc(C(=O)O)cc(=O)c34)cccc2o1
Potency [2]: inactive

Cc1cc2cc3c(C)cc(=O)oc3c(C)c2o1
Potency [2]: inactive

CCOc1cc(CC(=O)N[C@@H](CC(C)C)c2ccccc2N2CCCCC2)ccc1C(=O)O
Potency [1]: > 20.6 µM | Potency [2]: inactive

COc1ccc2cc([C@H](C)C(=O)O)ccc2c1
Potency [2]: inactive

Cc1cc(O)c2c(c1)C(=O)c1cc(O)cc(O)c1C2=O
Potency [1]: > 46 µM | activity change, negative = cytotoxicity [9]: -117% (active) | Potency [4]: 31.6 µM (active) | Potency [5]: 63.1 µM (active) | Potency [7]: inactive

CC(=O)Nc1ccc(O)cc1
Potency [2]: inactive | Potency [9]: inactive | Potency [10]: inactive | Potency [4]: inactive | Potency [5]: inactive | Potency [6]: inactive | Potency [7]: inactive | Potency [8]: inactive

Cc1ccc(C)c(OCCCC(C)(C)C(=O)O)c1
Potency [2]: inactive | Potency [9]: inactive | Potency [10]: inactive | Potency [4]: inactive | Potency [5]: inactive | Potency [6]: inactive | Potency [7]: inactive | Potency [8]: inactive

c1ccc2[nH]c(-c3cscn3)nc2c1
Potency [1]: > 20.6 µM | Potency [2]: inactive | Potency [4]: inactive | Potency [5]: inactive | Potency [6]: inactive | Potency [7]: inactive | Potency [8]: inactive

O=C1c2ccccc2-c2n[nH]c3cccc1c23
Potency [2]: 1 µM (active)

CNC[C@H](O)c1ccc(O)c(O)c1
Potency [2]: inactive

O=c1cc(N2CCOCC2)oc2c(-c3ccccc3)cccc12
Potency [1]: > 46 µM | Potency [2]: inactive
